From PubChem
MCF10A rerep: A quantitative high throughput screen for small molecules that induce DNA re-replication in MCF 10a normal breast cells. AID 624296, 2012. Potency, µM (titrated, usually from 46.1 µM), actives largely listed as activators. MCF 10A DNA re-replication, Hoechst nuclear intensity, 48 h. 350,000 compounds, 2.9% hits; also: nearly all actives have a fitted effect of over 50% in size
uPA generation: qHTS for Inhibitors of Cell Surface uPA Generation; cell surface uPA generation assay, qHTS; 330,000 compounds, 0.31% hits; AID 540303, 2011; Potency, µM (series often up to 38.3 µM), most hits filed as inhibitors; active = well fitted inhibition curve with a large enough effect; inconclusive = small, poorly fitted or top-dose-only effect; inactive = no such curve, though single readings can be large or run the other way; tested in mouse RAW 264.7 cells; also: nearly all actives have a fitted effect of over 55% in size
SW480 rerep: A quantitative high throughput screen for small molecules that induce DNA re-replication in SW480 colon adenocarcinoma cells; SW480 DNA re-replication, Hoechst DNA content imaging, 48 h; Potency, µM (series often up to 46.1 µM), actives largely listed as activators; 340,000 compounds, 1.8% hits; AID 624297, 2012; also: nearly all actives have a fitted effect of over 55% in size
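DNA re-replication was detected as more nuclei of elevated Hoechst intensity after 48 hr exposure to compound (23 nL pinned per well of 250 cells).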
Giardia killer: Small Molecules that selectively kill Giardia lamblia: qHTS; activity change, % at 7.66 µM, hits read low; Giardia lamblia trophozoite viability; AID 540267, 2011; 340,000 compounds, 0.15% hits; in the data active = activity change below about -80%; inconclusive = between about -30% and that limit;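 also: parasites exposed to compound for two days anaerobically before the ATP read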
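Viability, read as ATP luminescence: trophozoites at 100 cells/well, compound added, 48 hrs anaerobic at 37 deg C, then 15-30 min room-temperature development before reading.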
A number is an active result; – = inactive; ? = inconclusive; · = not tested or not shown; [ ] = another dose, or the depositor's remark. Compounds with a hit are over-represented: about 4.3% of the library has one in this group of screens. Unless noted, calls follow the shape of the dose curve; as a rule, active = well fitted activation curve with a large enough effect; inconclusive = small, poorly fitted or top-dose-only effect; inactive = no such curve, though single readings can be large or run the other way.

SMILES	MCF10A rerep	uPA generation	SW480 rerep	Giardia killer
CCCCNc1c(-c2ccc(SC(C)CC)c(OC)c2)nc2ccc(C)cn12 (centres undefined)	16.4µM	?	?	–
CCOC(=O)C1=C(COC(=O)/C=C/c2ccc(OCC)c(OC)c2)NC(=O)NC1C (centres undefined)	–	–	–	–
COc1ccc(C#Cc2c(-c3ccccc3)n(-c3ccccc3)c3ccc(CO)cc23)cc1	20.6µM	–	?	–
O=C1/C(=C/C=C/c2ccco2)SC(=S)N1c1ccc(O)cc1	–	–	–	–
CN1Cc2c(N3CCOCC3)nc3sc(C(=O)c4ccc(Br)cc4)c(N)c3c2CC1(C)C	18µM	–	?	–
Cc1nn(-c2ccccc2)c(C)c1/C=N/NC(=O)c1cc(C2CC2)[nH]n1	–	–	–	–
Cn1nnnc1Sc1ncnc2scc(-c3ccccc3Br)c12	–	?	?	–
CC(C)Oc1ccc(C(=O)Nc2cc(S(=O)(=O)N3CCOCC3)ccc2N2CCOCC2)cc1	?	–	?	–
COc1cccc(N2CCN(C(=O)c3ccc(CS(=O)c4ccccc4Cl)o3)CC2)c1 (centres undefined)	–	?	0.52µM	–
Cc1ccc(O)c(N)c1	?	2.8µM	?	–
Cc1nn(-c2ccccc2)c(C)c1-c1cc(C(=O)N/N=C/c2ccc(O)cc2)[nH]n1	18µM	–	–	–
O=C1c2cccc3cccc(c23)N1Cc1cccc(F)c1	25.9µM	–	?	–
C/C=C/c1ccc(OCC(=O)O)c(OC)c1	–	–	–	–
Cc1ccc(CN2C(=O)CSC(C)C2=O)cc1 (centres undefined)	–	–	–	–
O=C(CCSc1nc(-c2ccc3c(c2)OCO3)cc(C(F)(F)F)n1)NCc1ccccc1	?	–	–	–
O=C(N/N=C/c1ccc2c(c1)OCO2)c1cc(-c2ccc(F)cc2)nc2ccccc12	3.7µM	?	?	–
CC(C)C[C@H](NC(=O)c1[nH]cnc1C(=O)Nc1ccc(CNC(=O)OC(C)(C)C)cc1)C(=O)OCc1ccccc1	18µM	–	–	–
O=C(CCC(=O)N1CCN(c2ccc(Cl)c(Cl)c2)CC1)c1ccccc1	?	–	–	–
O=c1c2ccccc2cnn1-c1nc2ccccc2[nH]1	–	?	–	-91.5
C=CCn1c(CCC(=O)O)ccc1-c1ccc(OC)cc1	–	–	–	–
N#Cc1ccccc1S(=O)(=O)N1CCN(C(=O)c2cc3c(s2)CCC3)CC1	–	–	–	–
COc1cccc(C(=O)N/N=C(/c2ccccc2)c2ccccn2)c1	?	–	?	–
COc1ccccc1N1CCN(c2ccnc3cc(Cl)ccc23)CC1	2.6µM	–	8.2µM	–
CCc1ccc(CCC(=O)Nc2ccc(Br)cc2)o1	–	?	?	–
CCOc1ccc(NC(=O)C2CC(=O)N(CCc3ccc(OC)c(OC)c3)C2)cc1OCC (centres undefined)	–	–	–	–
SMILES	MCF10A rerep	uPA generation	SW480 rerep	Giardia killer
N#Cc1ccc(CSc2ccc(S(=O)(=O)N3CCCC3)cn2)cc1	–	–	?	–
O=S1(=O)OC(c2ccc(O)cc2)(c2ccc(O)cc2)c2ccccc21	–	·	–	·
Cc1nc(NC(=O)CCl)sc1C(=O)N(C)C	–	10µM	?	–
O=C(Nc1cccc(-c2csc(Nc3ccc(Cl)cc3)n2)c1)c1cccc(C(F)(F)F)c1	4.1µM	?	–	–
O=C(C1=C(c2ccccc2)C(=O)c2ccccc2C1=O)c1ccccc1	5.2µM	?	7.3µM	?
Cc1ccc(N(C(=O)c2csnn2)C(C(=O)NC(C)(C)C)c2ccncc2)cc1 (centres undefined)	9.2µM	–	18µM	–
Nc1nc2ccccc2n1C(=O)c1ccccc1	–	2.8µM	–	?
COc1ccc(CCNC(=O)c2c[nH]c3ccc(F)cc3c2=O)cc1OC	?	–	–	–
O=c1[nH]c(=O)c2nc3c4ccccc4c4ccccc4c3nc2[nH]1	2.6µM	–	?	–
O=C(c1ccc(CS(=O)c2ccccc2Cl)o1)N1CCN(c2ccccc2)CC1 (centres undefined)	?	?	2.6µM	–
CN1CCCC1CCNc1ccc2sc3ccccc3c(=O)c2c1 (centres undefined)	–	?	?	–
CC(NC(=O)/C(C#N)=C/c1ccc(N2CCOCC2)cc1)c1ccccc1 (centres undefined)	21µM	–	?	–
CCOC(=O)c1c(C)[nH]c(C)c1C(=O)Cn1nnc(-c2ccccc2C)n1	20.6µM	–	–	–
COc1ccc(CC(=O)NCC2CCCCC2)cc1OC	–	–	5.8µM	–
Cc1ccc(NS(=O)(=O)c2cc3c4c(cccc4c2)C(=O)NC3=O)cc1C	15µM	–	–	–
CCC(=O)c1ccc(OCC(=O)c2ccc3c(c2)NC(=O)CO3)cc1	–	–	–	–
O=C(N/N=C/c1ccco1)c1cc(-c2ccc3ccccc3c2)n[nH]1	7.9µM	–	23µM	–
CCOc1ccc2nc(NCCCNS(=O)(=O)c3ccc(F)cc3)c(C#N)cc2c1	2.1µM	·	?	–
COc1ccc(-c2[nH]ncc2/C=C(/C#N)C(=O)NC2CCCCCC2)cc1	10µM	–	13µM	–
COc1ccc(NC(=O)COc2ccc(C)c(C)c2)cc1S(=O)(=O)N1CCCCC1	–	–	–	–
CCn1c(C)cc(/C=C2/SC(=O)N(C(C)C(=O)OC)C2=O)c1C (centres undefined)	?	–	–	–
COc1ccc(C(=O)OCC(=O)NCC2CCCCC2)cc1F	8.2µM	–	–	–
COc1cc(/C=C(\C#N)c2nc3ccccc3[nH]2)ccc1Oc1ccc([N+](=O)[O-])cn1	?	–	–	–
CN(C)N=Nc1nc2c(c(=O)n(C)c(=O)n2C)n1CC1CO1 (centres undefined)	16µM	–	16µM	–
O=C(NNC(=O)c1cccc2ccccc12)c1ccc(Br)cc1	–	–	–	–
SMILES	MCF10A rerep	uPA generation	SW480 rerep	Giardia killer
Cc1ccc(Cl)cc1Nc1nc(-c2sc(NC(=O)c3ccco3)nc2C)cs1	21µM	7.9µM	–	–
Cc1cc(F)ccc1NC(=O)CS(=O)(=O)c1cccc2nsnc12	·	·	·	–
FC(F)(F)c1cccc(Sc2nc(-c3ccccc3)nnc2C(F)(F)F)c1	7.3µM	–	?	–
CCN(CC(=O)Nc1ccccc1OC)CC(=O)Nc1ccccc1C(F)(F)F	?	–	?	–
CCCN(CCC)CCNS(=O)(=O)c1ccc2c(c1)CCN2C(=O)C1CCC1	2.6µM	–	12µM	–
CCCCCC(=O)Nc1ccc(C(=O)COC(=O)c2ccccn2)cc1	–	–	–	–
O=C(N/N=C/c1c(O)ccc2ccccc12)c1ccc(Br)o1	?	–	1.16µM	–
CN(CCCNC(=O)C1CCN(S(=O)(=O)c2cccc3nsnc23)CC1)Cc1ccccc1	–	–	–	–
CN1N=C(N)c2cn(C3OC(COP(=O)(O)O)C(O)C3O)c3ncnc1c23 (centres undefined)	–	–	–	–
CC[C@]12c3[nH]c4ccc(Cl)cc4c3CCN1C(=O)[C@@H](CC(=O)NCCC1=CCCCC1)C[C@@H]2C(=O)N1CCN(C(=O)C2CC2)CC1	–	–	–	–
